We go through 40 compounds from PubChem BioAssay (EPA / NIEHS).

Each structure is given as a SMILES string. The source made the active and inactive calls. Rule for the calls: active = hit-call score of the fitted dose curve at least 0.9, where 1 is the maximum; inactive = score below 0.9.

The assay is described as follows: ATG_Oct_MLP_CIS: Attagene CIS-FACTORIAL HepG2 Assay for human Octamer-Binding Transcription Factor (Oct) (AID 2282993). Particulars: HepG2 Attagene cis-factorial Oct reporter, mRNA; actives raise or lower the signal. The protocol: ATG_CIS is a cell-based, multiplexed-readout assay that uses HepG2, a human liver cell line, with measurements taken at 24 hours after chemical dosing in a 24-well plate.ATG_Oct_MLP_CIS is one of 52 assay component(s) measured or calculated from the ATG_CIS assay. It is designed to make measurements of mRNA induction, a form of inducible reporter, as detected with fluorescence intensity signals by Reverse transcription polymerase chain reaction (RT-PCR) and Capillary electrophoresis technology.Data from the assay component ATG_Oct_MLP_CIS was analyzed into 1 assay endpoint. This assay endpoint, ATG_Oct_MLP_CIS, was analyzed with bidirectional fitting relative to DMSO as the negative control and baseline of activity. Using a type of inducible reporter, measures of mRNA for gain or loss-of-signal activity can be used to understand the reporter gene at the transcription factor-level as they relate to the gene POU2F1. Furthermore, this assay endpoint can be referred to as a primary readout, because this assay has produced multiple assay endpoints where this one serves a reporter gene function. To generalize the intended target to other relatable targets, this assay endpoint is annotated to the dna binding intended target family, where the subfamily is POU domain protein.
Human liver HepG2 cells are transiently transfected with multiple reporter transcription units (MRTUs) in 6-well plates using FuGene 6 reagent (Roche; 3 ml FuGene/1 mg DNA). The MRTU constructs are regulated by a cis-regulating element (promoter). […] A major difference between the CIS and TRANS system is that in CIS activities of endogenous TFs are measured, whereas the TRANS assay evaluates changes in activities of exogenous, chimeric NR-Gal4 proteins. […] At the end of 24 hour incubation, total RNA was isolated using TriZol reagent (Invitrogen). The isolated RNA is then reverse-transcribed using oligo(dT) primer and Mo-MLV reverse transcriptase (Invitrogen) with DNAse I (Ambion) treatment for 30 min. The one-tenth of the produced cDNA was amplified by PCR using Taq DNA polymerase (Invitrogen) and two reporter sequence-specific primers. The PCR products were fluorescently labeled by primer extension with 6-arboxyfluorescein (6-FAM) 5'-labeled reporter sequence-specific primer (2 min at 95 C, 20 s at 68 C and 10 min at 72 C) and these products were digested with 5U of HpaI (New England Biolabs) for 2h at 37 C. The fragments were purified using Qiaquick PCR columns (Qiagen), analyzed on an ABI 3130xL genetic analyzer (Applied Biosystems) with peak positions identified by using a set of X-rhodamine (ROX)-labeled MapMarker1000 molecular weight standards (BioVentures). The raw capillary electrophoresis data was processed using Attagraph software (Attagene).
On to `COC(=O)/C=C\C(=O)OC`, for which the compound was classed as inactive.

For `COC(=O)CCSCCC(=O)OC`, the compound was called inactive.

Regarding `CCCCCCCCCCC1CO1` (stereo not given), the compound was called inactive.

In the case of `CCCCCCOC(=O)CCCCCCCC(=O)OCCCCCC`, the result was inactive.

With `CC(C)(C)NC(=O)[C@@H]1CN(Cc2cccnc2)CCN1C[C@@H](O)C[C@@H](Cc1ccccc1)C(=O)N[C@H]1c2ccccc2C[C@H]1O`, the compound was classed as inactive.

For `Cc1cc2nc3c(=O)[nH]c(=O)nc-3n(C[C@H](O)[C@H](O)[C@H](O)CO)c2cc1C`, the outcome was inactive.

Turning to `CCCCCC1CCCC(=O)O1` (stereo not given), the result was inactive.

As to `c1ccc(CNc2ncnc3nc[nH]c23)cc1`, the compound was called inactive.

Consider `C=C1CC[C@H]2C[C@@H]1C2(C)C`, for which the compound was called inactive.

Take `Brc1ccc(Oc2ccc(Br)cc2)cc1`: the compound was classed as inactive.

With `CCCC(=O)OC/C=C(\C)CCC=C(C)C`, the compound was called inactive.

As to `CNC(=C[N+](=O)[O-])NCCSCc1csc(CN(C)C)n1`, the compound was called inactive.

`O=C(OCc1ccccc1)c1ccccc1`: the result was inactive.

Consider `CC1=CCCC(C)(C)C12CCC(C)O2` (stereo not given), for which the call was inactive.

On to `O=[N+]([O-])c1ccc2nc[nH]c2c1`, for which the outcome was inactive.

As for `CC/C=C\CCO`, the compound was classed as inactive.

Turning to `OCCN(CCO)c1cccc(Cl)c1`, the call was inactive.

Take `CCCC[N+]1(C)CCCC1`: the compound was classed as inactive.

As for `Oc1cccc2ccccc12`, the compound was called inactive.

As to `CC(=O)c1nccs1`, the compound was called inactive.

Consider `O=C(O)c1ccccc1C(=O)O`, for which the compound was classed as inactive.

As to `CN(C)c1ccc(C(c2ccccc2)c2ccc(N(C)C)cc2)cc1`, the outcome was inactive.

Turning to `Cc1ccccc1S(=O)(=O)O`, the compound was classed as inactive.

As to `CC/C=C/CCO`, the call was inactive.

`COC(=O)[C@]1(C)CCC[C@@]2(C)[C@H]1CC=C1C=C(C(C)C)CC[C@@H]12`: the call was inactive.

Turning to `NC(=O)c1ccc([N+](=O)[O-])cc1Cl`, the call was inactive.

Broadly, the AC50 is the midpoint of the concentration-response curve, whichever way the signal moves. In the case of `Oc1ccc(Cl)cc1C1CCCC1`, the AC50 was 47.9 µM (active).

Turning to `CN1CCCC1`, the result was inactive.

Consider `Sc1nc2ccccc2s1`, for which the compound was classed as inactive.

Consider `c1ccc2c(c1)Oc1ccccc1S2`, for which the outcome was inactive.

For the compound `Clc1ccc(Sc2cc(Cl)c(Cl)cc2Cl)cc1`, the outcome was inactive.

As to `C=CCOC(=O)C(=C)C`, the outcome was inactive.

`CC[N+](CC)(CC(=O)Nc1c(C)cccc1C)Cc1ccccc1`: the compound was classed as inactive.

With `CCOC(=O)CC(=O)OCC`, the call was inactive.

For `COc1ccc2ccccc2c1`, the compound was called inactive.

`C=C(C)C(=O)OCCCCCC`: the compound was called inactive.

Turning to `C=CCOCC(CC)(CO)COCC=C`, the call was inactive.

Take `O=C(Oc1ccccc1)c1ccccc1`: the call was inactive.

`COc1cccc(OC)c1C(=O)O`: the compound was called inactive.

`CCCCCCCCCCCCCC`: the outcome was inactive.
